Each structure is given as a SMILES string. Inconclusive results are not listed. Where a call stands in place of a potency, no number is given. Activity calls are given as the source filed them. Calls follow the shape of the dose curve; as a rule, active = well fitted inhibition curve with a large enough effect; inconclusive = small, poorly fitted or top-dose-only effect, or effect the other way; inactive = flat fitted curve, though single readings scatter.
Potency is read from the fitted curve at half-maximal effect.

The test is described as follows: qHTS for Inhibitors of Plasmodium falciparum (GB4) proliferation (AID 504315). Also: nearly all actives have a fitted effect of over 50% in size. The settings on record: P. falciparum GB4 in erythrocytes, SYBR Green DNA, 72 h; series mostly up to 6.7 µM. The method, boiled down:
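Erythrocytes infected with P. falciparum line (0.3% parasitemia, 2.5% hematocrit final) incubated with compounds 72 h at 37 °C, 5% CO2; SYBR Green lysis buffer added, fluorescence read next day. Normalized to 0.29 uM artemisinin and DMSO.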
`COC(=O)C1=C(C(=O)OC)[C@@H]2Nc3ccccc3[C@@]23C[C@@H](C(=O)OC)N(C(=O)c2ccco2)C3=N1`: the Potency result was “inactive”.
The result for `C=CCNC(=O)N1CCc2nc(COc3ccccc3)c3c(c2C1)CO[C@@H](C)C3` reads “inactive”.
As for `COC(=O)N[C@@H](c1ccccc1)[C@]1(C(=O)OC)CCCC1=O`, the Potency entry is “inactive”.
Take `COc1cccc([C@@H]2Oc3ccc(Br)cc3C(=O)[C@@H]2OC(=O)Nc2cc(OC)c(OC)c(OC)c2)c1`: the Potency result is “inactive”.
As for `COC(=O)CCC(=O)OC1(C)C(=O)C2=CN(Cc3ccc(OC)cc3)C(c3ccc(OC)cc3)=CC2=C(Br)C1=O` (stereo not given), the Potency entry was “inactive”.
The same measure for `COC(=O)C1=C(C(=O)OC)[C@@H]2N(C)c3ccc(OC)cc3[C@@]23C[C@@H](C(=O)OC)N(S(=O)(=O)c2ccc4c(c2)OCCN4C)C3=N1`: “inactive”; for `C=CCN1c2ccccc2[C@]23C[C@@H](C(=O)OC)N(C(=O)C4CCC4)C2=NC(C(=O)OC)=C(C(=O)OC)[C@H]13`: “inactive”; for `CCCCc1nc2c(c3c1C[C@H](C)OC3)CN(S(=O)(=O)c1ccc3c(c1)OCCN3C)CC2`: “inactive”.
The result for `CCCCc1nc2c(c3c1C[C@H](C)OC3)CN(C(=O)Cc1cccc(OC)c1)CC2` reads “inactive”; that for `C=CCN1C=C2C(=O)C(C)(OC(=O)CCc3ccccc3)C(=O)C=C2C=C1c1ccc(C#N)cc1` (stereo not given), “inactive”.
Take `COC(=O)[C@H]1[C@@H](C)N(Cc2ccccc2)C(=O)N[C@H]1c1ccccc1`: the Potency result was “inactive”.
As to `COC(=O)CCCC1=CC2=C(c3ccccc3)C(=O)C(C)(OC(=O)C3CCCC3)C(=O)C2=CN1C1CCCC1` (stereo not given), the Potency entry was “inactive”.
The result for `CCN1C(=O)N[C@@H](c2cccc(F)c2)C(C(C)=O)=C1C` reads “inactive”.
The same measure for `COC(=O)C1=C(C(=O)OC)[C@@H]2Nc3ccccc3[C@@]23C[C@@H](C(=O)OC)N(S(=O)(=O)c2cccs2)C3=N1`: “inactive”; for `C[C@@H]1C[C@](C)(C(=O)c2ccc3ccccc3c2)C=C1c1ccc2ccccc2c1`: “inactive”; for `COC/C=C/C1=CC2=CC(=O)C(C)(OC(=O)c3cnc4ccccc4n3)C(=O)C2=CN1Cc1ccc2c(c1)OCO2` (stereo not given): “inactive”.
For `CC#CCN1c2ccccc2[C@]23CCC(=O)N(CCCOC(C)C)C2=NC(C(=O)OC)=C(C(=O)OC)[C@H]13`, the Potency result is “inactive”.
The same measure for `COC(=O)[C@H]1[C@H](CCc2ccccc2)NC(=O)N(Cc2ccccc2)[C@@H]1C`: “inactive”; for `COC(=O)C1=C(C(=O)OC)[C@@H]2N(C)c3ccccc3[C@@]23C[C@@H](CO)N(C(=O)c2cc(C)oc2C)C3=N1`: “inactive”.
The result for `COC(=O)[C@@]1(C=C2c3ccc(F)cc3[C@@H](OC)[C@@H]2C)[C@@H]2CC=C[C@@H]21` reads “inactive”; that for `COC/C=C/C1=CC2=CC(=O)C(C)(OC(=O)c3cnc4ccccc4n3)C(=O)C2=CN1c1ccc(OC)cc1` (stereo not given), “inactive”.
The same measure for `COc1ccc2c(c1)O[C@@H](c1cccc(C(F)(F)F)c1)[C@H](OC(=O)N[C@H]1CCCc3ccccc31)C2=O`: “inactive”; for `C[C@@H](c1ccccc1)N1C(=O)[C@@H]2[C@H]3[C@H](O)[C@H](O)CC(=NNC(=O)OCc4ccccc4)[C@@H]3CC[C@H]2C1=O`: “inactive”.
For `COC(=O)C1=C(C(=O)OC)[C@@H]2N(Cc3ccccc3)c3ccccc3[C@@]23C[C@@H](C(=O)OC)N(C(=O)COCc2ccccc2)C3=N1`, the Potency entry was “inactive”.
The same measure for `C[C@H]1Cc2c(-c3ccccc3)nc3c(c2CO1)CN(C(=O)c1cc(I)ccc1F)CC3`: “inactive”; for `C=CC1=C2C=C(C3CC3)N(Cc3ccco3)C=C2C(=O)C(C)(OC(=O)c2ccco2)C1=O` (stereo not given): “inactive”.
The same measure for `CC(C)CON=C1C[C@@H](O)[C@@H](O)[C@@H]2[C@H]3C(=O)N(C4CCCCC4)C(=O)[C@@H]3CC[C@H]12`: “inactive”.
Consider `CC1(OC(=O)CCc2ccccc2)C(=O)C=C2C=C(c3ccc(C#N)cc3)N(CCc3c[nH]c4ccccc34)C=C2C1=O` (stereo not given), for which the Potency entry is “inactive”.
On to `CCCNC(=O)N1C2=NC(C(=O)OC)=C(C(=O)OC)[C@@H]3Nc4ccccc4[C@]23C[C@H]1C(=O)OC`, for which the Potency entry is “inactive”.
The result for `CCCC[C@]12Cc3cc(OC)c(OC)cc3[C@H](O1)C1=C(O2)C(=O)c2ccccc2C1=O` reads 1690 nM (active); that for `CCOC(=O)OC[C@H]1O[C@H](c2ccccc2)C=C[C@H]1OC(=O)OCC`, “inactive”; that for `O=C(C=Cc1ccc2c(c1)OCO2)c1ccccc1`, “inactive”.
The result for `CC1(OC(=O)CCc2ccccc2)C(=O)C=C2C=C(c3ccc(C#N)cc3)N(Cc3ccco3)C=C2C1=O` (stereo not given) reads “inactive”; that for `COC(=O)C1=C(C(=O)OC)[C@@H]2N(C)c3ccccc3[C@@]23C[C@@H](C(=O)OC)N(S(=O)(=O)c2ccc(OC)cc2)C3=N1`, “inactive”.
The same measure for `CCN1C(=O)N[C@H](c2ccc(Br)cc2)C(C(=O)OC)=C1C`: “inactive”; for `COC(=O)CCC(=O)OC1(C)C(=O)C2=CN(c3ccccc3)C(c3ccc(OC)cc3)=CC2=C(Br)C1=O` (stereo not given): “inactive”; for `COC(=O)[C@@H](NC(=O)N1CCc2nc(-c3ccccc3)c3c(c2C1)CO[C@@H](C)C3)C(C)C`: “inactive”.
For the molecule `COC(=O)CC=C[C@@H](C)[C@H](OC)c1cc(F)ccc1Br`, the Potency entry is “inactive”.
The result for `COC(=O)[C@@H]1[C@@H](C)N(CCc2cc(OC)c(OC)c(OC)c2)C(=O)N[C@H]1c1ccccc1` reads “inactive”; that for `COc1cccc([C@@H]2Oc3ccc(Br)cc3C(=O)[C@@H]2OC(=O)Nc2ccc(OC(F)F)cc2)c1`, “inactive”.

Source of the values: PubChem BioAssay (NCATS).
